Rows were chosen to be rich in hits. Some 21% of all compounds tested hit in one or more screens of this group.
IL-1B inflam inh – blocks inflammasome-driven IL-1 beta release; THP-1 LPS/ATP IL-1B secretion, AlphaLISA, 16 h; stronger effect = lower value; activity change, % at 57.5 µM; 360,000 compounds, 4.7% hits; in the data active = activity change below about -50%; inconclusive = mostly about -30% to -49%
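THP-1 cells pretreated 1 hr with compounds (up to 57.5 uM final), then stimulated with LPS (250 ng/mL final) plus ATP (1.25 mM final); secreted IL-1B measured by AlphaLISA after 16 hr, decreased signal indicating inhibition.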
RORgamma inh – inhibitors of mouse ROR gamma transcriptional activity; 310,000 compounds, 5.4% hits; Potency, µM (series often up to 53.6 µM), without a hit: at the highest dose activity change, negative = inhibition, actives largely listed as inhibitors; Drosophila S2 Gal4-RORgamma UAS-luciferase reporter, 20 h; AID 2551; P51450; note: potency is the fitted concentration of half-maximal effect; nearly all actives have a fitted effect of over 60% in size
Target sequence (P51450 whole entry, looked up, the tested form may be a part): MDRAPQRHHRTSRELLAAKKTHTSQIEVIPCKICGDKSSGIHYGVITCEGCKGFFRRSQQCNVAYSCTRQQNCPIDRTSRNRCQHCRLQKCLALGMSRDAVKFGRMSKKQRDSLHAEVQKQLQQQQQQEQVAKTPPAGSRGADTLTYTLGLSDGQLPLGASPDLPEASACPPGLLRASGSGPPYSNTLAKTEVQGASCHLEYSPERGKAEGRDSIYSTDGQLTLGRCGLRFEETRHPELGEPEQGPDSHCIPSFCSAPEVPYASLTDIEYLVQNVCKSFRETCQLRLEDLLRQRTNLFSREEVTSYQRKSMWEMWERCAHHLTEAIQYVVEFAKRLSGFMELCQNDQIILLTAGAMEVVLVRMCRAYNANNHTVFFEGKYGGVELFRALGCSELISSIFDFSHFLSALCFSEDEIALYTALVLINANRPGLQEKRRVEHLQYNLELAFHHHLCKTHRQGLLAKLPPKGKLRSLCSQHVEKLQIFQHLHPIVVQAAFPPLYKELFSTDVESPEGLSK
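Using a luciferase readout, inhibitors were identified by reduced reporter activity in Drosophila cells coexpressing a copper-inducible Gal4–ROR gamma fusion and UAS-driven Photinus luciferase, incubated 20 hr after 700 uM copper sulfate.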
ELG1 repair inh – blocks ELG1-dependent DNA repair in HEK293T cells; HEK293T ELG1-luciferase reporter, luminescence, 16 h; DNA damage induced by 5-fluorouridine; Potency, µM (highest dose often 46.1 µM), without a hit: at the highest dose activity change, negative = inhibition, most hits filed as inhibitors; 330,000 compounds, 2.3% hits; note: potency is the fitted concentration of half-maximal effect; nearly all actives have a fitted effect of over 55% in size
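Overnight (16 hr) co-exposure of 2,000 cells/well to 5-fluorouridine and compound at 37 °C preceded detection. Luciferase was quantified via ONE-Glo luminescence; loss of signal denotes inhibition.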
Gal4-VP16 FLuc – inhibits Gal4-VP16 luciferase reporter, ROR gamma counter-screen. Drosophila S2 Gal4-VP16 UAS-luciferase, luminescence, 20 h. Potency, µM (titrated, usually from 53.6 µM), without a hit: at the top dose activity, negative = inhibition, usual class: inhibitors. 310,000 compounds, 3.5% hits. AID 2546;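 note: Gal4-VP16 expression switched on by copper sulfate through the metallothionein promoter; potency is the fitted concentration of half-maximal effect; nearly all actives have a fitted effect of over 50% in size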
TDP1 cell noCPT – qHTS for Inhibitors of human tyrosyl-DNA phosphodiesterase 1 (TDP1): qHTS in cells in absence of CPT; DT40 Tdp1-/- hTDP1 cells, no CPT, ATP luminescence, 48 h; AID 686978, 2013; Potency, µM (doses to about 46.2 µM), for the others: top-dose activity change, negative = growth inhibition, most hits filed as inhibitors; 420,000 compounds, 15% hits; note: potency is the fitted concentration of half-maximal effect; nearly all actives have a fitted effect of over 55% in size
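A cellular qHTS used chicken DT40 cells lacking endogenous Tdp1 but carrying stably transfected human TDP1. Compounds were applied without camptothecin, and cell growth kinetics were judged by ATP-dependent luminescence after ≥48 hr.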
TDP1 cell CPT – DT40-hTDP1 cell growth loss with CPT; chicken DT40 Tdp1-/-;hTDP1 cells + 20 nM CPT, ATP luminescence, 48 h; Potency, µM (titrated, usually from 46.2 µM), for the others: at the top dose activity change, negative = growth inhibition, actives largely listed as inhibitors; 420,000 compounds, 12% hits; note: potency is the fitted concentration of half-maximal effect; nearly all actives have a fitted effect of over 55% in size
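Cell growth measured by CellTiter-Glo luminescence after a minimum 48 h, 37 C compound exposure with 20 nM CPT in Tdp1-knockout DT40 cells stably expressing hTDP1, seeded 400/well; qHTS titration format.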
* marks the source's active call; other numbers are inactive results; ? = inconclusive; nt = not tested or not shown; [ ] = dose if it differs, or a comment. Unless noted, calls come from the whole dose curve; as a rule, active = well fitted curve in the direction sought with a large enough effect; inconclusive = small, poorly fitted or top-dose-only effect, or another doubt; inactive = no such curve, though single readings can be large; an effect the other way counts as inactive or inconclusive. % is set by controls: 0 for no effect and ±100 for the full control effect.

SMILES	IL-1B inflam inh	RORgamma inh	ELG1 repair inh	Gal4-VP16 FLuc	TDP1 cell noCPT	TDP1 cell CPT
Cc1nnc2sc(SCc3ccccc3)nn2c1=O	nt	14.9%	?	7.0%	nt	nt
CC1=C(C(=O)Nc2c(C)cc(C)cc2C)C2(CCN(C(C)C)CC2)OC1=O	nt	nt	nt	nt	1.0%	-20.5%
CCOC(=O)c1cccc(Nc2nc(-c3cccnc3)nc3ccccc23)c1	-108.2*	?	9.2µM*	?	10.3µM*	23.1µM*
CCN(CC)CCNC(Cc1ccccc1)c1cccc(OC)c1 (stereo not given)	-20.7	nt	nt	nt	?	?
O=C(Nc1ccccc1N1CCCC1)c1cccc(-c2cc3ccccc3oc2=O)c1	-0.7	?	?	-6.2%	20.6µM*	?
COc1ccc(OC)c(NC(=O)C2(C)CCN2C(=O)CC2CC2)c1 (stereo not given)	20.9	nt	nt	nt	?	-10.5%
COc1ccc(CCn2c(C)cc(C(=O)COC(=O)c3ccc(O)cc3O)c2C)cc1	10.2	nt	nt	nt	?	?
S=C(NCCc1ccccc1)NCCc1ccccc1	0.0	7.08µM*	?	10µM*	?	?
CCOC(=O)C1=C(C)C(c2cccc(Oc3ccccc3)c2)NC(=S)N1 (stereo not given)	-73.8*	7.08µM*	25.9µM*	17.8µM*	?	?
Cc1nnc(SCC(=O)N2CCCC2)n(N)c1=O	14.2	-3.0%	0.1%	4.3%	1.9%	23.9%
CN(CCOc1ccc(Cl)cc1)C(=O)CN1C(=O)NC2(CCCC2)C1=O	-2.9	nt	-3.5%	nt	?	?
CCOC(=O)C1=C(C)C(c2ccc(OC)cc2)NC(=O)N1 (stereo not given)	8.1	-13.7%	10.4%	2.9%[10 µM]	-15.1%	2.3%
Cc1ncc2c(c1CNC(=O)c1ccc3c(c1)OCO3)CCN(C(=O)c1csc3c1CCCC3)C2	nt	nt	nt	nt	-12.8%	-4.4%[9.04 µM]
Cc1oc2ccc(NS(=O)(=O)c3cccc4cccnc34)cc2c1C(=O)OC(C)C	34.9	?	?	-0.5%	?	?
Cc1ccc2oc(=O)c3cc(C(=O)NCCCOC(C)C)sc3c2c1	nt	nt	nt	nt	-23.8%	10.4%
COc1ccc([C@H]2/C=C\CN(S(=O)(=O)c3cccc4cccnc34)[C@@H](C)C(=O)N2Cc2ccc(F)cc2)cc1	-9.8	nt	nt	nt	14.6µM*	18.4µM*
COc1ccc(/C=N/n2c(N)nc3ccccc32)cc1OC	-60.1*	12.6µM*	?	?	-23.1%	-14.8%
O=C(NC1CCCC1)C(c1ccc(F)cc1)N(Cc1ccccc1Cl)C(=O)CCl (stereo not given)	-90.9*	-12.8%	-24.0%	-10.0%	3.26µM*	5.8µM*
CC1CCCN(CCC(=O)c2ccccc2)C1 (stereo not given)	5.7	nt	nt	nt	10.3µM*	4.61µM*
Cc1nc(N2CCN(S(=O)(=O)c3ccccc3)CC2)c2cc(-c3ccccc3)sc2n1	-23.3	13.1%	?	13.0%	?	14.6µM*
CC(=O)NC(c1cccc(F)c1)c1nc(-c2cccs2)cs1 (stereo not given)	?	nt	nt	nt	?	-18.2%
CC(CNC(=O)C1CCN(Cc2cc3ccccc3n2Cc2ccccc2)CC1)c1ccccc1 (stereo not given)	nt	nt	nt	nt	16.4µM*	23.1µM*
CC(=O)Nc1cccc(-c2ccnc3c2CC(C(=O)Nc2cccc(NS(C)(=O)=O)c2)O3)c1 (stereo not given)	-0.9	nt	nt	nt	-28.1%	-18.4%
CCOc1ccc(/C=C2\SC(=S)N(CC(=O)N(CCO)C(C)(C)C)C2=O)cc1	-123.3*	7.08µM*	-16.8%	11.2µM*	?	?
COc1ccc(-c2cc(=O)c3ccccc3s2)cc1	-59.5*	7.7%	?	-9.8%	?	?
SMILES	IL-1B inflam inh	RORgamma inh	ELG1 repair inh	Gal4-VP16 FLuc	TDP1 cell noCPT	TDP1 cell CPT
O=C(NCc1ccco1)c1ccc2c(=O)n(-c3ccccc3)c(=O)n(Cc3cccc(F)c3)c2c1	nt	?	4.9%	-10.0%	nt	nt
COc1ccc(-c2nc3sc(CCNC(=O)C(=O)Nc4cc(C)cc(C)c4)c(C)n3n2)cc1	nt	nt	nt	nt	-19.4%	-2.9%
OCc1nc2ccccc2n1CCOc1ccccc1	-23.9	nt	nt	nt	?	6.1%
CC(C)CN(C)Cc1c(C(=O)N2CCc3ccccc3C2)nc2ccc(Cl)cn12	-82.8*	-5.3%	-14.5%	6.4%	20.6µM*	18.4µM*
Nc1ncnc2c1ncn2[C@@H]1O[C@H](CNCc2c(OCc3ccccc3F)ccc3ccccc23)[C@@H](O)[C@H]1O	-58.3*	nt	?	nt	?	?
CC1=C(/C=C/C(C)=C/C=C/C(C)=C/C=C/C=C(C)/C=C/C=C(C)/C=C/C2=C(C)C[C@@H](O)CC2(C)C)C(C)(C)C[C@H](O)C1	nt	nt	nt	nt	15µM*	15µM*
CC(C)NC(=S)NN=C1c2ccccc2-c2ccccc21	1.4	7.94µM*	3.0%	?	7.31µM*	23.1µM*
O=C(COC(=O)c1cccs1)Nc1cccc(S(=O)(=O)N2CCCCC2)c1	-12.9	nt	2.5%	nt	-13.9%	?
COc1cccc(C(=O)N2CCC[C@H]2C(=O)N2CCC[C@H]2C(=O)NCc2ccccn2)c1	19.7	nt	nt	nt	4.4%	6.2%
O=C1CCC(OCc2ccccc2)CCN1CC[C@@H](Sc1ccccc1)c1ccccc1 (stereo not given in full)	11.4	nt	nt	nt	?	?
Cc1cc(C)n(-c2ncnc3sc4c(c23)CCCC4)n1	6.3	-3.9%	0.7%	-4.6%	-4.7%	2.7%
Cc1ccc(S(=O)(=O)N(C)Cc2nc(-c3ccc(Br)cc3)no2)cc1	43.5	?	-23.2%	-8.1%	18.4µM*	?
Oc1ccccc1/C=N/Nc1ncc(Br)cn1	14.9	-32.5%[10 µM]	?	?	7.31µM*	9.2µM*
COc1ccc(-n2c(=O)c3c(c4cc(OC)ccc4n3C)n(CCC(C)C)c2=O)cc1	nt	nt	nt	nt	-28.7%	-26.3%
CNC(=O)C1CCC(Cn2c(=O)c3sccc3n(CC(=O)N3CCCC3)c2=O)CC1 (stereo not given)	nt	nt	nt	nt	-9.1%	-13.4%

Assay outcomes from PubChem BioAssay.
